Screening results (PubChem BioAssay)
BoNT F protease = blocks Botulinum neurotoxin F light chain protease; Multiplex microsphere protease cleavage assay, flow cytometry; inhibition, % at 10 µM; 0.22% of 360,000 active; in the data active = inhibition above about 35%, passing the limit was not always enough; inconclusive = no clear call, values can overlap the other calls
Autofluor counter = counter-screen for toxin protease inhibitors: compound fluorescence | 3.1% of 360,000 active | fluorescence intensity (no concentration beside the values) | compound autofluorescence counterscreen, microsphere flow cytometry; active compounds read high; in the data active = fluorescence intensity above about 16000; inconclusive = no clear call, values can overlap the other calls
BoNT-A LC inh2 = inhibitors of Botulinum neurotoxin A light chain protease; multiplex microsphere protease substrate cleavage, flow cytometry; inhibition, % at 10 µM; 0.17% of 360,000 active; AID 588499
Anthrax LF prot = anthrax lethal factor protease inhibition; P15917; multiplex microsphere protease cleavage assay, LF; inhibition, % at 10 µM; 0.12% of 360,000 active; AID 588501
Target sequence (P15917 whole entry, looked up): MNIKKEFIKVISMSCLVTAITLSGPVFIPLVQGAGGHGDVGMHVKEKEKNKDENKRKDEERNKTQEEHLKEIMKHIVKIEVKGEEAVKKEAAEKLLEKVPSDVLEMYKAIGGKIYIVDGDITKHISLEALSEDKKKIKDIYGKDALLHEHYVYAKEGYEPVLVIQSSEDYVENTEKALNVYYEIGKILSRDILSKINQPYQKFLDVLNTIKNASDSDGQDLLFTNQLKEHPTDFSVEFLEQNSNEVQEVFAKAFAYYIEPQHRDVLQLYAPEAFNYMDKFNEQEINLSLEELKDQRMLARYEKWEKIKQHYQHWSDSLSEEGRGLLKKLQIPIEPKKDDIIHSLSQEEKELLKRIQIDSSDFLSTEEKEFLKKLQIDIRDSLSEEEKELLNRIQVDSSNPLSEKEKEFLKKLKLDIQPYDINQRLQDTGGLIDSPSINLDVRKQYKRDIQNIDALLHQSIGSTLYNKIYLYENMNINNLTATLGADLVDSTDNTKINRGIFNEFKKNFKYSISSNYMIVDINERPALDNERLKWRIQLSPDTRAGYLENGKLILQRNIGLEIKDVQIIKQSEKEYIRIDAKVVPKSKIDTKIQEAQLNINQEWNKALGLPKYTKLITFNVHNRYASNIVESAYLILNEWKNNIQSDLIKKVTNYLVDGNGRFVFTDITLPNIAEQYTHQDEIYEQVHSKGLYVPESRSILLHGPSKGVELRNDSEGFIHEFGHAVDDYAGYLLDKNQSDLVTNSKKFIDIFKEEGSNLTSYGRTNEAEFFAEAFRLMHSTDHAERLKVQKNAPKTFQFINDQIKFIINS
SSB-PriA inh = inhibitors of Klebsiella pneumoniae PriA binding to SSB C-terminal tail | AlphaScreen SSBct-PriA binding, biotinylated peptide | inhibition, % at 33 µM | 0.6% of 430,000 active; in the data active = inhibition mostly above about 37%, no sharp cut-off; inactive = mostly below about 20%
A number is an active result; – = inactive; ? = inconclusive; · = no result given. Rows were chosen to be rich in hits. Some 3.1% of all compounds tested hit in one or more screens of this group. Rule as the data show it, unless noted: active = inhibition above about 30%; inconclusive = no clear call, values can overlap the other calls; inactive = below that.

SMILES	BoNT F protease	Autofluor counter	BoNT-A LC inh2	Anthrax LF prot	SSB-PriA inh
CCCCCNC(=O)CN(c1ccc2c(c1)OCO2)S(C)(=O)=O	–	20699	–	–	–
CCN(CC)S(=O)(=O)c1cc(C(=O)OC)ccc1Cl	–	20925	–	–	–
COc1ccc(C2CC(C(F)(F)F)n3ncc(C(=O)O)c3N2)cc1OC (stereo not drawn)	–	–	–	–	–
FC(F)(F)c1cccc(Cn2nnnc2-c2ccc(Cl)cc2)c1	–	22919	–	–	–
COc1cc2c(cc1OC)CN(CC(=O)NC(=O)NCc1ccccc1)CC2	–	–	–	–	–
Cc1ccccc1-n1nc(C)c2cc(C(=O)N3CCOCC3)sc21	–	23082	?	–	–
Cc1cc(-c2ccncc2)nn1CCNS(=O)(=O)c1ccc(OCC(N)=O)cc1	·	·	·	·	–
O=C(OCC(=O)N1CCc2ccccc21)c1ccc(Cl)nc1	–	23913	–	–	–
O=C(COc1ccccc1)N1CCC(CNS(=O)(=O)c2ccc(OC(F)(F)F)cc2)CC1	·	·	·	·	–
Cc1noc(-c2ccsc2NC(=O)c2ccco2)n1	·	·	·	·	–
CC(C)Oc1ccc(OCCNC2CCCC2)cc1	–	20103	–	–	–
CC(=O)Nc1ccc(SCCCC(=O)Nc2ccc(F)c(Cl)c2)nn1	·	·	·	·	–
Cc1cccc(CC(=O)NCC(O)Cc2ccccc2)c1 (stereo not drawn)	·	·	·	·	21
CCOC(=O)c1sc(NC(=O)CN(CC(C)C)CC(C)C)c(C(=O)OCC)c1C	–	22136	–	–	–
COc1ccc(N2CCN(C(=O)CSc3nnc4n3C(C)(C)Cc3ccccc3-4)CC2)cc1	–	22079	–	–	–
COc1ccc(-c2csc(/C(C#N)=C/c3ccccc3C(F)(F)F)n2)cc1OC	·	·	·	·	–
O=C(/C=C/c1ccc(-c2ccccc2)o1)c1ccccc1	–	–	63	31	–
COc1ccc(C2SCCN2S(=O)(=O)c2cccc3nsnc23)cc1 (stereo not drawn)	·	·	·	·	–
Cc1ccc(-c2csc(NC(=O)CSc3nc(C)cc(=O)[nH]3)n2)cc1	·	·	·	·	–
COc1ccc(NC(=O)CSc2nnc(Cc3cccs3)n2-c2ccc(C)cc2)cc1	–	23035	?	–	–
COc1ccc(Cl)cc1NC(=O)COC(=O)c1cc(C(C)=O)n2ccccc12	·	·	·	·	–
Cc1ncoc1C(=O)Nc1ccc(Cl)cc1	·	·	·	·	–
CC1CC(C)CN(CC(=O)c2c[nH]c3ccccc23)C1 (stereo not drawn)	35.7	–	–	–	–
O=C(/C=C/c1ccc2c(c1)OCO2)Nc1nnc(-c2cc(Cl)sc2Cl)o1	·	·	·	·	–
CCN1CCN(CC(=O)c2c(C)n(C)c3ccc(OC)cc23)CC1	–	?	–	–	–
SMILES	BoNT F protease	Autofluor counter	BoNT-A LC inh2	Anthrax LF prot	SSB-PriA inh
COC(=O)CSc1nnc(CNS(=O)(=O)c2ccc(C)cc2)n1C	–	–	–	–	–
Cc1cccc(OCC(=O)NCCc2sc(-c3cccc(F)c3)nc2C)c1	·	·	·	·	–
O=[N+]([O-])c1c(NCCCO)cc(Sc2nc3ccccc3s2)c2nonc12	–	23409	?	–	–
CC(CC1CC(C)(C)OC1=O)C(=O)Nc1nncs1 (stereo not drawn)	–	20331	?	–	–
Cc1cc(/C=N/NC(=O)c2cccs2)c(C)n1-c1cnccn1	47.3	–	–	–	·
NNC(=O)c1nc(-c2ccccc2)n2c1CCCCC2	–	20671	?	–	–
O=C(Cc1c(C(=O)O)[nH]c2ccccc12)Nc1ccc2c(c1)OCO2	–	16805	–	–	–
N#Cc1cc(Cl)c(N2CCOCC2)cc1C#N	–	–	–	–	–
CCn1c(NC)cc(=O)n(C)c1=O	–	–	–	–	–
Cc1ccc(NC(=O)CSc2nnc(-c3cccs3)n2Cc2ccco2)cc1	–	–	–	–	–
CCOC(=O)c1c(-c2ccc(F)cc2)csc1NC(=O)CCN1CC(C)OC(C)C1 (stereo not drawn)	·	·	·	·	–
CN1C(=O)Cc2cc(NC(=O)COc3ccc(Cl)cc3Cl)ccc21	·	·	·	·	–
Cc1ccc(Nc2nc(N3CCN(c4ccccc4Cl)CC3)nc3n[nH]nc23)cc1	·	·	·	·	–
O=C(O)CCSCC(=O)Nc1c(C(=O)C2CC2)oc2ccccc12	?	–	–	–	–
C=CCNc1nc(-c2ccc(OC)cc2OC)cs1	–	21095	?	–	–
COC(=O)c1sc2nc(N3CCCCC3)c3c(c2c1N)CCCC3	–	–	–	–	–
O=C1N/C(=N\N=C\c2ccccn2)SC1Cc1cccc(SC(F)F)c1 (stereo not drawn)	–	–	–	–	·
COC(=O)c1c(NC(=O)Cc2ccccc2)sc(C)c1C	–	–	–	–	–
O=C(c1cccc(C(F)(F)F)c1)N1CCC(O)(CS(=O)(=O)Cc2ccccc2Cl)CC1	–	20377	?	–	–
N#Cc1cc(C#N)c(N2CCN(c3cccc(Cl)n3)CC2)nc1N	–	19498	–	–	–
COC(=O)CN(c1ccc2c(c1)OCO2)S(C)(=O)=O	–	24591	–	–	–
O=C(CSc1ncn(-c2ccccc2)n1)Nc1ccc(Br)cn1	–	21921	–	–	–
COC(=O)Nc1sc2c(c1C(=O)NC1CC1)CCCCCC2	–	16545	–	–	–
O=C(NCc1cccs1)C(=O)NCC1CCCN1S(=O)(=O)c1cccs1 (stereo not drawn)	·	·	·	·	–
COc1ccc(Nc2cccc3ccccc23)cc1	–	–	–	–	50
SMILES	BoNT F protease	Autofluor counter	BoNT-A LC inh2	Anthrax LF prot	SSB-PriA inh
O=C(Nc1ccccc1)c1ccc(S(=O)(=O)NCc2ccco2)cc1	–	–	–	–	–
O=C(Nc1ccc(S(=O)(=O)N2CCN(Cc3ccccc3)CC2)cc1)c1cnccn1	–	16875	–	–	–
Cc1cccc(C(=O)Nc2ccc(CC(=O)N3CCCC3)cc2)c1	·	·	·	·	–
CCC(=O)Nc1nc(-c2ccccc2)ns1	–	21302	–	–	–
COc1ccccc1Nc1ncccc1[N+](=O)[O-]	?	–	–	–	60.4
CCCc1cc(=O)oc2cc3oc(C)c(C)c3cc12	–	–	–	–	–
CCOC(=O)c1ccc(NC(=O)Nc2c(C)n(C)n(-c3ccccc3)c2=O)cc1	–	–	–	–	–
CSc1nncn1N=Cc1ccc2c(c1)OCO2	·	·	·	·	–
COc1ccc(OCC(=O)Nc2ncc3c(n2)CC(C)(C)CC3=O)cc1	–	22939	?	–	–
CCOC(=O)C(=CNc1cccc(N)n1)C(=O)OCC	–	20625	–	–	–
O=c1[nH]c(O)c(C=NC2CCCCC2)c(=O)[nH]1	?	–	–	37	–
CN(C)S(=O)(=O)c1ccc(C(=O)N2CC(c3nc(-c4ccco4)no3)C2)cc1	·	·	·	·	–
COCCCNC(=O)c1c(NC(=O)c2ccco2)n(Cc2ccccc2)c2nc3ccccc3nc12	–	–	–	–	–
O=C1C(=O)N(CCCn2ccnc2)C(c2cccnc2)/C1=C(/O)c1ccc(F)cc1 (stereo not drawn)	–	23173	–	–	·
CCCCC(=O)Nc1ncc2c(n1)CC(C)(C)CC2=O	–	–	–	–	–
O=C(CN1C(=O)c2ccccc2C1=O)NCc1nnnn1-c1ccc(Cl)cc1	·	·	·	·	–
